# Screens deposited in PubChem BioAssay by several laboratories.
# This is a sample that favours compounds with a hit; in the whole collection about 4.3% have one here.
# MITF TRPM1 HTS: MITF TRPM1 promoter activation in melanoma cells; SK-MEL-5 TRPM1-promoter luciferase, 24 h; % of positive control, neutral wells = 0; activation, % at 12.5 µM; 300,000 compounds, 0.75% hits; AID 588334;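 active = mean activation of at least 80% with every replicate also reaching 80%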;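 note: 0% = neutral control wells and 100% = parthenolide positive control wells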
# HSF1 activator: increases HSF-1 driven luciferase reporter signal; 300,000 compounds, 1.7% hits; activation, % at 9 µM; NIH3T3-HGL HSF-1 luciferase reporter, MG132, 8 h; 100% = twice DMSO control signal;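 active = mean replicate activation of at least 50% with a set share of replicates each reaching 50%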;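 note: 0% = median of the neutral control wells and 100% = twice that signal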
# SMARCA2 act: activators of SMARCA2 function | 370,000 compounds, 1% hits | MG213 cells, MMTV-luciferase reporter, dexamethasone, overnight | activation, % at 9.1 µM | AID 652017; in the data active = activation above about 7.8%;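 note: 0% = vehicle wells and 100% = reference activator wells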
# esBAF inh: SWI/SNF esBAF complex inhibition. mouse ES cells, Bmi1-luciferase knock-in reporter, 24 h; 100% = twice the neutral-well signal. reporter increase, % at 12.5 µM. 350,000 compounds, 2% hits; in the data active = activation above about 40%;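 note: 0% = median of the plate's neutral control wells and 100% = double that signal; a rise in the Bmi1 reporter signal indicates esBAF inhibition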
# Wnt act: activators of Wnt/beta-catenin signaling; Wnt/beta-catenin reporter cell assay, activator, plate reader; 300,000 compounds, 1.2% hits; activation, % at 9.35 µM; in the data active = activation above about 30%, passing the limit was not always enough;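 note: 0% = neutral control wells and 100% = positive control wells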
# HSF1 inh: HSF1 inhibition. NIH3T3-HGL HSE-luciferase, MG132-induced, luminescence 8 h; hits give low values. activity change, negative = inhibition, % at 7.5 µM (by protocol). 300,000 compounds, 0.77% hits;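 active = more than half of replicate wells show activity change below -50%, luminescence cut by over half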;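 note: luciferase reports HSF-1 transcriptional activity via heat shock element; 0% = median of DMSO wells and -100% = zero luminescence signal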
# SMARCA2 act conf: SMARCA2 activation, confirmation screen; activation, % at 9.1 µM; shares compounds with SMARCA2 act; 3,500 compounds, 30% hits; MG213 cells, MMTV-luciferase with dexamethasone, luminescence, overnight; MG213 cells expressing E1A, Rb sequestered; DMSO wells 0%, reference activator 100%;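 active = activation above its plate's cutoff, the mean activation of tested wells plus 3 SD, cut at about 7.9% in these data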
# VP16 Luc act: activates GAL4-VP16 luciferase, flagging SMARCA2 activator hits; shares compounds with SMARCA2 act; HEK293 GAL4-VP16 pG5luc reporter, luciferase luminescence; scaled: DMSO wells 0%, SAHA wells 100%; activation, % at 9.1 µM; 3,500 compounds, 41% hits; AID 686939;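 active = activation above the solvent-only control well mean plus 3 SD, averaged across control plates, cut at about 5.2% in these data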
# Active calls of the source: *; u = inconclusive; x = no result shown.
SMILES,MITF TRPM1 HTS,HSF1 activator,SMARCA2 act,esBAF inh,Wnt act,HSF1 inh,SMARCA2 act conf,VP16 Luc act
COc1ccc(C(=O)Cc2ccc3c(c2)OCO3)c(O)c1,77,24,8.2*,x,37*,21,1,8.9*
Cc1ccc2nc(-c3ccc(Cl)cc3)c(Cc3cccc(F)c3)n2c1,x,x,1,x,10,x,x,x
CCCNC(=O)N1[C@@H]2c3ccc(-c4ccccc4OC)c(=O)n3C[C@H]1[C@H](CO)[C@H]2C(=O)NCC,x,x,x,-4,x,x,x,x
Oc1ccc(CN2CCN(Cc3ccccc3)CC2)c2cccnc12,x,4,5,6,6,-2,x,x
COc1ccc(/C=C/C(=O)c2ccc3c(c2)OCO3)c(OC)c1,u,u,11*,x,0,35,8.8*,8.0*
O=C(CN1C(=O)CSC1=O)Nc1ccccc1N1CCOCC1,6,-2,9.8*,-1,x,-7,-2,0
C[C@@H]1CN([C@@H](C)CO)C(=O)c2cc(NC(=O)CCC(F)(F)F)ccc2O[C@H]1CN(C)CC1CC1,x,x,x,2,x,x,x,x
Cc1ccc(CNC(=O)CCS(=O)(=O)c2ccc(C)cc2)cc1,-7,-6,10*,-5,-1,-3,-1,0
COc1ccc(NC(=O)c2c(C)nn(-c3ccccc3)c2Cl)cc1,15,14,7,19,5,10,x,x
CO[C@H]1CN(C)C(=O)c2cc(NS(=O)(=O)c3ccc(C)cc3)ccc2OC[C@@H](C)N(Cc2nccs2)C[C@H]1C,x,x,x,-5,x,x,x,x
CS(=O)(=O)c1ccc2nc(NC(=O)Nc3ccccc3F)sc2c1,34,30,7,-5,5,11,x,x
O=C(NC1CC1)c1scc2c1OCCO2,13,21,8.2*,-13,x,-6,4,-1
COc1ccc(-c2nnc(SCC(=O)Nc3cccc(Cl)c3)o2)cc1,x,-8,12*,33,46*,-6,1,7.2*
CN(C)CCNC(=O)c1cccc(-c2cc(NC=O)c3ncc(-c4cccc(C(F)(F)F)c4)n3c2)c1,x,x,34*,-85,-21,x,29*,2
C[C@@H]1CN([C@H](C)CO)S(=O)(=O)c2ccc(C#CCN(C)C)cc2O[C@H]1CN(C)C(=O)C1CCCCC1,x,x,x,-2,x,x,x,x
C[C@H](CO)N1C[C@H](C)[C@@H](CN(C)C(=O)Nc2ccccc2)Oc2c(NC(=O)C3CC3)cccc2C1=O,x,x,x,2,x,x,x,x
CO[C@H]1CN(C)C(=O)c2cc(NC(=O)c3nc4ccccc4s3)ccc2OC[C@@H](C)N(Cc2cccnc2)C[C@@H]1C,x,x,x,11,x,x,x,x
COC(=O)c1cccc(NC(=O)/C=C/c2ccc3c(c2)OCO3)c1,-3,21,8.2*,x,x,-2,-2,4
C[C@@H]1CN([C@H](C)CO)C(=O)c2cccc(NC(=O)c3cnccn3)c2O[C@@H]1CN(C)S(=O)(=O)c1ccccc1,x,x,x,-2,x,x,x,x
COC(=O)C1CCCN(C(=O)C(Cc2ccc3c(c2)OCO3)NC(C)=O)C1 (stereo unspecified),x,x,16*,x,x,x,3,-1
O=C(/C=C/c1ccc2c(c1)OCCO2)c1ccccc1,x,32,17*,x,-2,11,10*,9.1*
C[C@H]1CN([C@@H](C)CO)C(=O)Cc2cc(NC(=O)Cc3ccccc3)ccc2O[C@@H]1CN(C)CC1CC1,x,x,x,2,x,x,x,x
COc1c(Cl)cc(C(=O)Nc2cccnc2)cc1Cl,x,x,-3,6,0,x,x,x
COCC(=O)Nc1ccc2c(c1)OC[C@H](C)N(Cc1cc(F)ccc1F)C[C@@H](C)[C@H](OC)CN(C)C2=O,x,x,x,0,x,x,x,x
Nc1nc(Nc2ccccc2F)sc1C(=O)c1ccccc1,100*,28,8.2*,x,35*,21,13*,6.9*
SMILES,MITF TRPM1 HTS,HSF1 activator,SMARCA2 act,esBAF inh,Wnt act,HSF1 inh,SMARCA2 act conf,VP16 Luc act
CN1CCSc2ccc(C(=O)Nc3cc(F)ccc3F)cc21,97*,76*,11*,13,43*,53,3,12*
CN(CCc1ccccn1)C(=O)c1cccnc1Oc1ccccc1,-9,-9,12*,-5,-1,-3,-1,2
C[C@@H]1CN([C@H](C)CO)C(=O)CCCn2nncc2CO[C@@H]1CN(C)Cc1cccc(O)c1,x,x,x,-4,x,x,x,x
c1ccc(CN2CCOCC2)cc1,-13,7,0,1,x,1,x,x
O=C(c1ccc(Cn2c(=S)[nH]c3ccc(N4CCOCC4)cc3c2=O)cc1)N1CCN(c2ccc(F)cc2)CC1,39,10,0,x,21,7,x,x
C(=N\Nc1nc(-c2cccnc2)nc2ccccc12)/c1ccccc1,x,4,5,x,8,-2,x,x
CC(=O)c1sc(NC(=O)c2ccc(C(C)(C)C)cc2)nc1C,66,-13,8.2*,-8,12,-15,8.0*,18*
COc1ccc(-c2cc(-c3nnc4sc(-c5cccs5)nn34)[nH]n2)cc1,x,x,8.5*,x,x,x,7,8.1*
Cn1c2ccccc2c2nnc(SCCN3CCOCC3)nc21,-4,11,10*,6,-1,7,0,2
CCOC(=O)C1CCN(C(=O)Cn2cnc3sc(C)c(S(=O)(=O)N4CCC(C)CC4)c3c2=O)CC1,3,11,8.1*,-3,-1,4,-2,-1
CO[C@H]1CN(C)C(=O)c2ccc(NC(=O)C3CC3)cc2OC[C@@H](C)N(CC2CCCC2)C[C@@H]1C,x,x,x,-5,x,x,x,x
Cc1ccc2nc(-c3cccc(N)c3)oc2c1,-9,40,0,x,10,12,x,x
COc1cc(F)ccc1-c1csc(C(NC(C)=O)c2cccc(F)c2)n1 (stereo unspecified),x,x,10*,-1,-1,x,2,1
C[C@@H]1CN([C@@H](C)CO)C(=O)c2cc(NC(=O)C3CCCCC3)ccc2O[C@H]1CN(C)S(=O)(=O)c1cn(C)cn1,x,x,x,0,x,x,x,x
Fc1ccccc1-c1nc(-c2cnccc2C(F)(F)F)no1,25,20,-2,9,9,3,x,x
CN1c2ccc(-c3ccccc3)cc2[C@@H]2[C@@H](CCN2C(=O)c2ccc3c(c2)OCO3)[C@@H]1CO,x,x,x,1,x,x,x,x
Cc1cc(C(=O)COC(=O)c2ccc([N+](=O)[O-])o2)c(C)n1CC1CCCO1 (stereo unspecified),17,-12,8.5*,-18,3,-9,1,1
